The campaign covered roughly 190,000 compounds. About 1,900 (1%) were called active.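 The calls were made as follows: active = percentage of spot-positive cells more than 3 SD above its plate mean, without a fluorescence outlier flag or 80% toxicity; inconclusive = no clear call, values can overlap the other calls; inactive = the rest.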 The list comes from a sample in which actives are over-represented; it also holds similar structures and randomly drawn compounds.

This assay in a line: GFP-LC3 puncta formation changes – imaging, high-content, MEF GFP-LC3, primary screen (AID 463193).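 As to % cells with GFP-LC3 spots: spot-positive cell cutoff set from DMSO-treated cells.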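 As to toxicity: cell loss after 18 h compound exposure.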 To be noted: autophagy, at 10 µM; % cells with GFP-LC3 spots: stronger effect = higher value; toxicity: measured here: cell loss, nuclei count.
For the molecule `CC(=O)NC1=NN(C(C)=O)C(C)(c2ccc(C)cc2)S1` (configuration not stated), the % cells with GFP-LC3 spots was 4% (inactive) and the toxicity stood at -6.62%.
On to `CN(c1ccccc1)S(=O)(=O)c1cc(C(=O)OCC(=O)N2CCN(C(=O)c3ccco3)CC2)ccc1Cl`, for which the % cells with GFP-LC3 spots is 11.3% (active) and the toxicity amounted to -3.57%.
For the molecule `CCC(C)(C)NC(=O)C(c1ccccn1)N(C(=O)c1csnn1)c1ccccc1` (configuration not stated), the % cells with GFP-LC3 spots was 3.17% (inactive) and the toxicity amounted to 14.8%.
Regarding `CCOc1ccc(Br)cc1S(=O)(=O)N1CCC(C(=O)O)CC1`, the % cells with GFP-LC3 spots was 6.06% (inactive) and the toxicity stood at 14.1%.
Take `Fc1cc(Br)ccc1NC(=S)Nc1cccnc1`: the % cells with GFP-LC3 spots was 4.97% (inactive) and the toxicity is -1.9%.
In the case of `Cc1ccccc1Cn1nc(C)c(NC(=O)C(F)(F)F)c1C`, the % cells with GFP-LC3 spots was 25.2% (inactive) and the toxicity turned out to be -15.5%.
For the molecule `Cc1cc(C(=O)N/N=C/c2ccc(O)c([N+](=O)[O-])c2)c(C)n1-c1ccc(F)cc1`, the % cells with GFP-LC3 spots was 6.11% (inactive) and the toxicity stood at 2.16%.
As for `Cc1nn(CC(=O)Nc2ccc(C#N)cc2)c(C)c1[N+](=O)[O-]`, the % cells with GFP-LC3 spots was 2.1% (inactive) and the toxicity amounted to 9.5%.
With `Nc1nc(NC(=O)/C=C/c2ccccc2)nn1-c1ccccc1`, the % cells with GFP-LC3 spots is 7.01% (inactive) and the toxicity came to 2.03%.
In the case of `COc1ccc(OC)c(NC(=O)Cn2c(=O)oc3ccccc32)c1`, the % cells with GFP-LC3 spots was 18.4% (active) and the toxicity was found to be 3.57%.
For the molecule `Cc1c(NC(=O)/C=C/C(=O)O)cccc1[N+](=O)[O-]`, the % cells with GFP-LC3 spots is 8.95% (inactive) and the toxicity was -17.9%.
In the case of `CC(=O)c1ccc(Oc2cc(C)nc(-n3nc(C)cc3C)n2)cc1`, the % cells with GFP-LC3 spots is 22.7% (active) and the toxicity is 52.9%.
As to `CCN(CC)CCCNC(=O)c1ccc2c(=O)n(Cc3ccc4c(c3)OCO4)c(=S)[nH]c2c1`, the % cells with GFP-LC3 spots is 0.744% (inactive) and the toxicity was 5.92%.
In the same order, the values of `COc1ccc(-n2ncc3c(N4CCc5ccccc54)ncnc32)cc1` are 10.6% (active) and 12.2%.
For `O=C(NNC1CC(=O)N(c2cccc(Cl)c2)C1=O)c1cccnc1` (configuration not stated) the same measures were 14.6% (inactive) and -11.8%.
Turning to `O=c1cc(-c2ccccc2)[nH]c2cc(F)ccc12`, the % cells with GFP-LC3 spots was 3.89% (inactive) and the toxicity was found to be -7.91%.
In the same order, the values of `Cc1ccc(NC2=C(Cl)C(=O)OC2OC(=O)c2ccccc2C)cc1` (configuration not stated) are 9.77% (inactive) and 12.9%.
In the case of `CCCC(=O)n1nc(-c2ccccc2)nc1N`, the % cells with GFP-LC3 spots was 10.8% (inactive) and the toxicity turned out to be -5.17%.
For `CCCc1[nH]nc2c1C(C1CC=CCC1)C(C#N)=C(N)O2` (configuration not stated) the same measures were 8.01% (inactive) and 13%.
As to `O=C(O)CS/C(=C\c1ccc(F)cc1)c1nc2ccccc2s1`, the % cells with GFP-LC3 spots is 5.4% (inactive) and the toxicity is -6.27%.
For `Cc1ccc(C(=O)NCC2CCCO2)o1` (configuration not stated) the same measures were 12.6% (inactive) and -1.73%.
As to `O=C(Nc1nc2ccc([N+](=O)[O-])cc2s1)c1ccc(S(=O)(=O)N2CCCc3ccccc32)cc1`, the % cells with GFP-LC3 spots was 16.8% (inactive) and the toxicity is 25.4%.
For `CSc1nc(N)c(C#N)c(-c2ccccc2Cl)c1C#N` the same measures were 1.32% (inactive) and 7.01%.
Take `COc1cccc(OC)c1C(=O)Nc1ccc(N2CCCCC2)cc1`: the % cells with GFP-LC3 spots is 4.97% (inactive) and the toxicity was 0.418%.
For `CCc1nnc(NC(=O)CCCSc2nc3ccccc3[nH]2)s1` the same measures were 1.66% (inactive) and -3.54%.
On to `CC[C@H]1OC(=O)[C@H](C)[C@@H](O[C@H]2C[C@@](C)(OC)[C@@H](O)[C@H](C)O2)[C@H](C)[C@@H](O[C@@H]2O[C@H](C)C[C@H](N(C)C)[C@H]2O)[C@](C)(O)C[C@@H](C)[C@@H]2N[C@@H](COCCOC)O[C@H]([C@H]2C)[C@]1(C)O`, for which the % cells with GFP-LC3 spots is 10.6% (inactive) and the toxicity was 20.5%.
With `C=CCN1C(=O)C(Cc2ccc(OCC)cc2)SC1=Nc1ccc(C(=O)O)cc1` (configuration not stated), the % cells with GFP-LC3 spots was 9.61% (inactive) and the toxicity is -5.34%.
In the same order, the values of `COc1ccc(CCn2nnnc2C(c2ccccc2)N2CCN(C)CC2)cc1OC` (configuration not stated) are 22.3% (inactive) and -9.31%.
Consider `O=C(O)CSCC(=O)Nc1cccc(C(F)(F)F)c1`, for which the % cells with GFP-LC3 spots was 6.64% (inactive) and the toxicity is 0%.
As to `CCN(CC)C(=O)CN(c1cccc([N+](=O)[O-])c1)S(=O)(=O)c1ccccc1`, the % cells with GFP-LC3 spots was 0.147% (inactive) and the toxicity came out at 2.32%.
On to `CCc1nc(Nc2ccc3nccnc3c2)c2oc3ccccc3c2n1`, for which the % cells with GFP-LC3 spots was 19% (active) and the toxicity worked out at -4.67%.
Regarding `Cc1ccc(-n2c(O)c(C=Nc3ccc(S(=O)(=O)Nc4ncccn4)cc3)c3ccccc3c2=O)cc1C`, the % cells with GFP-LC3 spots was 3.56% (inactive) and the toxicity is -8.78%.
With `O=C(Nc1ccccc1C(=O)N1CCOCC1)c1ccc(Cl)cc1`, the % cells with GFP-LC3 spots was 1.74% (inactive) and the toxicity was 11.5%.
For `CCNC(=S)N(CCc1c(C)[nH]c2ccc(C)cc12)Cc1ccco1`, the % cells with GFP-LC3 spots is 19.1% (active) and the toxicity is 0.117%.
Take `O=C(Cn1cc2c(n1)CCCCC2)NCCN1CCOCC1`: the % cells with GFP-LC3 spots was 5.99% (inactive) and the toxicity is -2.07%.
For `O=C(Cn1cnc2c(nnn2Cc2ccc(F)cc2)c1=O)NCc1ccc2c(c1)OCO2` the same measures were 2.36% (inactive) and -2.24%.
For `COc1ccc2c(c1)CCc1c(C(=O)N3CCCC3)noc1-2` the same measures were 25.2% (active) and 71.1%.
As to `COc1ccc2c(c1)CCc1c(C(=O)Nc3c(C)n(C)n(-c4ccccc4)c3=O)noc1-2`, the % cells with GFP-LC3 spots is 10.1% (inactive) and the toxicity is 17.1%.
As to `Cc1cc([N+](=O)[O-])nn1CCCC(=O)Nc1cccnc1Cl`, the % cells with GFP-LC3 spots was 8.6% (inactive) and the toxicity is 1.08%.
In the case of `CCOC(=O)CSc1nc2c(sc(=S)n2CCc2ccccc2)c(=O)n1Cc1ccco1`, the % cells with GFP-LC3 spots is 25.9% (inactive) and the toxicity was 36.2%.
Consider `COc1ccc(C2CC(c3ccc(C)cc3)Nc3nc(N)nn32)cc1` (configuration not stated), for which the % cells with GFP-LC3 spots was 17.9% (inactive) and the toxicity is -20.4%.

Values taken from PubChem BioAssay AID463193 (University of Pittsburgh Molecular Library Screening Center, 2010).
